VDR inh – blocks the human vitamin D receptor | Potency, µM, usual class: inhibitors | 0.93% of 400,000 active | AID 504847 | VDR-SRC2-3 peptide fluorescence polarization, 2 h
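VDR–SRC2-3 interaction, FP format. Cmpds 23 nl via pintool, brief spin, 2 h ambient incubation.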
PLK1 PBD inh – inhibitors of human PLK1 polo-box domain binding; Plk1 PBD binding of FITC phosphopeptide, fluorescence polarization; Potency, µM, hits mostly inhibitors; 2.8% of 360,000 active; AID 720504; also: series mostly up to about 57 µM; nearly all actives have a fitted effect of over 65% in size
TDP1 cell noCPT – qHTS for Inhibitors of human tyrosyl-DNA phosphodiesterase 1 (TDP1): qHTS in cells in absence of CPT | DT40 Tdp1-/- hTDP1 cells, no CPT, ATP luminescence, 48 h | Potency, µM (series often up to 46.2 µM), most hits filed as inhibitors | 15% of 420,000 active; also: nearly all actives have a fitted effect of over 55% in size
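Camptothecin absent (DMSO only). Human TDP1-complemented DT40 knockout cells, 400 cells/well, 37 °C for minimum 48 hr; ATP measured via CellTiter-Glo, 30 min dark incubation, luminescence.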
DT40 TDP1 CPT – DT40-hTDP1 cell growth loss with CPT; chicken DT40 Tdp1-/-;hTDP1 cells + 20 nM CPT, ATP luminescence, 48 h; Potency, µM (titrated, usually from 46.2 µM), usual class: inhibitors; 12% of 420,000 active; also: nearly all actives have a fitted effect of over 55% in size
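Chicken DT40 Tdp1-/- cells stably complemented with human TDP1 were seeded at 400 cells/well in medium containing 20 nM camptothecin, exposed to pin-transferred compounds, and grown at 37 °C for at least 48 hr. Viability was read as ATP luminescence.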
TDP1 block – TDP1 (human) enzyme inhibition; Q9NUW8; recombinant TDP1, AlphaScreen DNA substrate cleavage; Potency, µM (titrated, usually from 130 µM), most hits filed as inhibitors; 0.28% of 350,000 active; AID 485290; also: nearly all actives have a fitted effect of over 40% in size
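E. coli-derived human Tdp1, 1 nM final. Cpd preinc 15 min RT; substrate 15 nM final, 5 min RT; AS bead mix 10 ug/ml final, 10 min RT. Signal loss = tyrosine-FITC cleavage. No-enzyme wells = max signal.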
GCN5L2 inh – blocks human GCN5L2 histone acetyltransferase; 0.21% of 390,000 active; GCN5L2 HAT assay, ThioGlo1 CoA-SH fluorescence; Potency, µM (top dose mostly 58.9 µM), actives largely listed as inhibitors; Q92830; AID 504327
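Free CoA generated was detected with ThioGlo1 (50uM) fluorescence at Ex340nm/Em540nm, read immediately and after 20 min at room temperature. Enzyme, 20 nM in HEPES pH 7.5 buffer, saw compounds 15 min before adding 75uM H3(1-25) peptide and 70uM acetyl-CoA.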
A number is an active result; . = inactive; ? = inconclusive; / = no result given; [ ] = remark or other dose. An excerpt weighted towards active compounds, which were near 18% of everything screened. Calls follow the shape of the dose curve; as a rule, active = well fitted curve in the direction sought with a large enough effect; inconclusive = small, poorly fitted or top-dose-only effect, or another doubt; inactive = no such curve, though single readings can be large; an effect the other way counts as inactive or inconclusive.

SMILES | VDR inh | PLK1 PBD inh | TDP1 cell noCPT | DT40 TDP1 CPT | TDP1 block | GCN5L2 inh
CC(C)=CCN1CCN(Cc2cc(F)ccc2-n2nc(C)cc2C)CC1CCO (stereo not given) | . | . | . | . | . | .
COc1cc(C2C(C(C)=O)=C(O)C(=O)N2Cc2ccccc2)ccc1O (stereo not given) | . | . | . | . | / | .
C=CCc1c(NCCO)nc(C)[nH]c1=O | . | . | . | . | . | .
COc1ccc(-c2nc(CSc3nncn4c3cc3sccc34)c(C)o2)cc1OC | . | / | 2.59µM | 1.84µM | . | .
CN(C)c1ccc(C(=O)n2nnc3ccccc32)cc1 | . | . | ? | 23µM | . | .
Cc1nnc(NC(=O)c2ccc(S(=O)(=O)N3CC(C)CC(C)C3)cc2)o1 (stereo not given) | . | . | 16µM | ? | . | .
CC(=O)n1c2c(c3ccccc31)OC(N)=C(C#N)C2c1cccc(Cl)c1Cl (stereo not given) | . | ? | 7.3µM | 15µM | . | .
CCCN1C(=O)C(O)(CC(=O)c2ccc3c(c2)OCCO3)c2ccccc21 (stereo not given) | . | . | ? | ? | . | .
O=C(N[C@@H]1c2ccccc2CC[C@@H]1OCc1ccccc1)c1ccc(C(F)(F)F)cc1 | . | . | . | . | . | .
CC(C)c1csc(CN2CCC(n3nccc3NC(=O)Cc3ccccc3)CC2)n1 | . | . | 25.9µM | ? | . | .
Cc1ccnc(N2CCC(C(=O)Nc3ccc4c(c3)OCO4)CC2)n1 | . | . | . | . | . | .
Cc1cc(Br)c(NC(=O)COn2nnc3ccc(S(C)(=O)=O)cc32)c(Br)c1 | . | . | . | . | . | .
Nc1ccc(C(=O)Nc2ccc(Nc3ccncc3)cc2)c([N+](=O)[O-])c1 | / | . | . | . | / | /
O=C(Nc1ccccc1Cl)c1cc(C2CCCCN2C(=O)CCCc2ccccc2)on1 (stereo not given) | / | . | 23µM | 29µM | / | /
Cc1ccc(-n2c(N)c(C(=O)N3CCCCC3)sc2=S)cc1 | ? | 24µM | ? | ? | . | .[0.501 µM]
Cc1ccc(NC(=O)Cn2nc(C)c3nn(-c4ccc(Cl)cc4)c(C)c3c2=O)cc1F | . | / | 16µM | ? | . | .
O=C(c1cc(COc2cccc(C(F)(F)F)c2)on1)N1CCC(Oc2cccnc2)CC1 | . | . | 11.6µM | 14.6µM | . | ?
Cc1ccc(NS(=O)(=O)c2ccc3[nH]c(=O)[nH]c3c2)cc1C | / | / | / | / | . | /
Cc1c(Cl)cccc1NC(=O)c1ccccc1-c1ccccc1C(=O)O | . | . | . | . | / | .
O=C(c1ccc([N+](=O)[O-])cc1)N(Cc1ccccc1)Cc1ccccc1 | . | . | ? | . | / | /
O=C(C[C@H]1C/C=C\CCC(=O)O[C@@H](c2ccccc2)CNC1=O)NCCO | . | . | . | . | . | .
COCCCNc1nc2c(c(=O)[nH]c(=O)n2C)n1CC(O)COc1ccc(Cl)cc1 (stereo not given) | ? | / | . | . | / | .
CCN(CC(=O)Nc1cc(Cl)ccc1C)C(=O)c1cc(S(=O)(=O)N2CCCCCC2)ccc1OC | . | . | 18µM | ? | . | .
COC(=O)C1=C(C)N(Cc2ccccc2)C(=NCC(C)C)N[C@H]1c1ccccc1 | . | . | 4.11µM | 4.11µM | / | .
CCC[C@@H]1C[C@@]1(CCC)C(NC(=O)c1ccco1)c1ccc(Cl)cc1 (stereo not given in full) | / | / | / | / | . | /
Cc1ccc(CN2CCC(CNS(=O)(=O)c3ccc(-c4ccc(=O)[nH]n4)s3)CC2)cc1 | ? | 30µM | ? | ? | . | .
COc1ccc2[nH]c(=O)c(CNc3cccc(C)c3)cc2c1 | . | . | 12µM | 13µM | . | .
O=C1c2ccccc2-c2nc3ccccc3nc21 | ? | . | ? | ? | . | .
COc1ccc(CC(=O)NCc2ccc(Cl)cc2)cc1S(=O)(=O)N1CCOCC1 | . | . | . | . | . | .
